Laboratory results reported in PubChem BioAssay AID1159580 (chemical genetic matrix, 2015).
Among all 5,500 compounds or so, about 2,000 (36%) were called active. Another 18% or so got no clear call; they are omitted. Rule as the data show it: active = normalized growth mostly below about 0.91 (no sharp cut-off); inconclusive = no clear call, values can overlap the other calls; inactive = mostly above about 0.92. Some of the results follow.

Test: chemical genetic growth profiling, strain panel (AID 1159580);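 also: tested at 20 µM; growth read once vehicle control cultures reached saturation at 30 °C; 1 = growth at the plate median or of vehicle wells; lower values mean less growth of the strain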
Details: growth OD
[1] = S. cerevisiae deletion strains, locus YAR019C, strain CDC15, hits give low values
[2] = S. cerevisiae deletion strains, locus YBL105C, strain PKC1, hits give low values
[3] = S. cerevisiae deletion strains, locus YBR135W, strain CKS1, hits give low values
[4] = S. cerevisiae deletion strains, locus YBR136W, strain MEC1, hits give low values
[5] = S. cerevisiae deletion strains, locus YBR160W, strain CDC28, hits give low values
[6] = S. cerevisiae deletion strains, locus YDL017W, strain CDC7, hits give low values
[7] = S. cerevisiae deletion strains, locus YDL028C, strain MPS1, hits give low values
[8] = S. cerevisiae deletion strains, locus YDL101C, strain DUN1, hits give low values
[9] = S. cerevisiae deletion strains, locus YDL108W, strain KIN28, hits give low values
[10] = S. cerevisiae deletion strains, locus YDL132W, strain cdc53, hits give low values
[11] = S. cerevisiae deletion strains, locus YDL214C, strain PRR2, hits give low values
[12] = S. cerevisiae deletion strains, locus YDR052C, strain DBF4, hits give low values
[13] = S. cerevisiae deletion strains, locus YDR054C, strain cdc34, hits give low values
[14] = S. cerevisiae deletion strains, locus YDR226W, strain ADK1, hits give low values
[15] = S. cerevisiae deletion strains, locus YDR477W, strain SNF1, hits give low values
[16] = S. cerevisiae deletion strains, locus YER123W, strain YCK3, hits give low values
[17] = S. cerevisiae deletion strains, locus YER133W, strain GLC7, hits give low values
[18] = S. cerevisiae deletion strains, locus YFL009W, strain cdc4, hits give low values
[19] = S. cerevisiae deletion strains, locus YFL029C, strain CAK1, hits give low values
[20] = S. cerevisiae deletion strains, locus YFR003C, strain YPI1, hits give low values
[21] = S. cerevisiae deletion strains, locus YFR019W, strain FAB1, hits give low values
[22] = S. cerevisiae deletion strains, locus YFR028C, strain CDC14, hits give low values
[23] = S. cerevisiae deletion strains, locus YGR040W, strain KSS1, hits give low values
[24] = S. cerevisiae deletion strains, locus YGR052W, strain FMP48, hits give low values
[25] = S. cerevisiae deletion strains, locus YGR092W, strain DBF2, hits give low values
[26] = S. cerevisiae deletion strains, locus YHR030C, strain SLT2, hits give low values
[27] = S. cerevisiae deletion strains, locus YHR079C, strain IRE1, hits give low values
[28] = S. cerevisiae deletion strains, locus YHR082C, strain KSP1, hits give low values
[29] = S. cerevisiae deletion strains, locus YHR205W, strain SCH9, hits give low values
[30] = S. cerevisiae deletion strains, locus YIL147C, strain SLN1, hits give low values
[31] = S. cerevisiae deletion strains, locus YJL095W, strain BCK1, hits give low values
[32] = S. cerevisiae deletion strains, locus YJL128C, strain PBS2, hits give low values
[33] = S. cerevisiae deletion strains, locus YJL157C, strain FAR1, hits give low values
[34] = S. cerevisiae deletion strains, locus YJR016C, strain ILV3, hits give low values
[35] = S. cerevisiae deletion strains, locus YJR066W, strain TOR1 (second series), hits give low values
[36] = S. cerevisiae deletion strains, locus YJR066W, strain TOR1, hits give low values
[37] = S. cerevisiae deletion strains, locus YKL048C, strain ELM1, hits give low values
[38] = S. cerevisiae deletion strains, locus YKL067W, strain YNK1, hits give low values
[39] = S. cerevisiae deletion strains, locus YKL101W, strain HSL1, hits give low values
[40] = S. cerevisiae deletion strains, locus YKL193C, strain SDS22, hits give low values
[41] = S. cerevisiae deletion strains, locus YKL203C, strain TOR2, hits give low values
[42] = S. cerevisiae deletion strains, locus YLR113W, strain HOG1, hits give low values
[43] = S. cerevisiae deletion strains, locus YLR133W, strain CKI1, hits give low values
[44] = S. cerevisiae deletion strains, locus YLR403W, strain SFP1, hits give low values
[45] = S. cerevisiae deletion strains, locus YML070W, strain DAK1, hits give low values
[46] = S. cerevisiae deletion strains, locus YMR001C, strain CDC5, hits give low values
[47] = S. cerevisiae deletion strains, locus YMR205C, strain PFK2 (second series), hits give low values
[48] = S. cerevisiae deletion strains, locus YMR277W, strain FCP1, hits give low values
[49] = S. cerevisiae deletion strains, locus YNL006W, strain LST8, hits give low values
[50] = S. cerevisiae deletion strains, locus YNL020C, strain ARK1, hits give low values
[51] = S. cerevisiae deletion strains, locus YNL161W, strain CBK1, hits give low values
[52] = S. cerevisiae deletion strains, locus YNL183C, strain NPR1, hits give low values
[53] = S. cerevisiae deletion strains, locus YNL207W, strain RIO2, hits give low values
[54] = S. cerevisiae deletion strains, locus YNL222W, strain SSU72, hits give low values
[55] = S. cerevisiae deletion strains, locus YNL307C, strain MCK1 (second series), hits give low values
[56] = S. cerevisiae deletion strains, locus YOL078W, strain AVO1, hits give low values
[57] = S. cerevisiae deletion strains, locus YOL136C, strain PFK27, hits give low values
[58] = S. cerevisiae deletion strains, locus YOR061W, strain CKA2, hits give low values
[59] = S. cerevisiae deletion strains, locus YOR119C, strain RIO1, hits give low values
[60] = S. cerevisiae deletion strains, locus YOR231W, strain MKK1, hits give low values
[61] = S. cerevisiae deletion strains, locus YOR329C, strain SCD5, hits give low values
[62] = S. cerevisiae deletion strains, locus YPL031C, strain PHO85, hits give low values
[63] = S. cerevisiae deletion strains, locus YPL153C, strain RAD53, hits give low values
[64] = S. cerevisiae deletion strains, locus YPL204W, strain HRR25, hits give low values
[65] = S. cerevisiae deletion strains, locus YPL209C, strain IPL1, hits give low values
[66] = S. cerevisiae deletion strains, locus YPL256C, strain CLN2, hits give low values
[67] = S. cerevisiae deletion strains, locus YPR025C, strain CCL1, hits give low values
[68] = S. cerevisiae deletion strains, locus YPR106W, strain ISR1, hits give low values
[69] = S. cerevisiae deletion strains, locus YPR111W, strain DBF20, hits give low values
[70] = S. cerevisiae deletion strains, strain NNK1, hits give low values
[71] = S. cerevisiae deletion strains, strain TSCII, hits give low values

Measured: normalized growth

Cc1cc(-c2onc(C)c2C(=O)Sc2ccccc2)no1
inactive: [1] 0.941 | [2] 0.963 | [3] 0.939 | [4] 0.961 | [5] 0.954 | [6] 0.957 | [7] 0.958 | [8] 0.959 | [9] 0.962 | [10] 0.926 | [11] 0.826 | [12] 0.971 | [13] 0.918 | [14] 0.954 | [15] 0.811 | [16] 0.736 | [17] 0.823 | [18] 0.921 | [19] 0.921 | [20] 0.958 | [21] 0.909 | [22] 0.96 | [23] 0.852 | [24] 0.81 | [25] 0.705 | [27] 0.704 | [28] 0.901 | [29] 0.657 | [30] 0.958 | [31] 0.704 | [32] 0.888 | [33] 0.819 | [34] 0.944 | [35] 0.708 | [36] 0.892 | [37] 0.942 | [38] 0.824 | [39] 0.881 | [40] 0.942 | [41] 0.885 | [43] 0.867 | [44] 0.794 | [45] 0.829 | [46] 0.935 | [47] 0.87 | [48] 0.925 | [49] 0.962 | [50] 0.846 | [51] 0.947 | [52] 0.68 | [53] 0.947 | [54] 0.943 | [55] 0.802 | [56] 0.918 | [57] 0.843 | [58] 0.859 | [59] 0.836 | [60] 0.75 | [61] 0.95 | [62] 0.783 | [63] 0.756 | [64] 0.805 | [65] 0.944 | [67] 0.956 | [68] 0.973 | [69] 0.97 | [70] 0.953 | [71] 0.93
active: [26] 0.743 | [42] 0.453 | [66] 0.695

CSc1cc(C(F)(F)F)cc(SC)c1SC
active: S. cerevisiae deletion strains, locus YDL134C, strain PPH21, hits give low values 0.909 | [26] 0.678 | S. cerevisiae deletion strains, locus YLR039C, strain RIC1, hits give low values 0.785 | S. cerevisiae deletion strains, locus YLR262C, strain YPT6, hits give low values 0.809 | S. cerevisiae deletion strains, locus YMR307W, strain GAS1, hits give low values 0.373
inactive: S. cerevisiae deletion strains, locus YAL013W, strain DEP1, hits give low values 0.993 | S. cerevisiae deletion strains, locus YBR229C, strain ROT2, hits give low values 0.975 | [8] 0.992 | S. cerevisiae deletion strains, locus YDR150W, strain NUM1, hits give low values 1.01 | S. cerevisiae deletion strains, locus YEL061C, strain CIN8, hits give low values 0.987 | S. cerevisiae deletion strains, locus YGR078C, strain PAC10, hits give low values 0.981 | S. cerevisiae deletion strains, locus YHR087W, strain rtc3, hits give low values 0.953 | S. cerevisiae deletion strains, locus YJL187C, strain SWE1, hits give low values 0.986 | S. cerevisiae deletion strains, locus YJR043C, strain POL32, hits give low values 0.988 | S. cerevisiae deletion strains, locus YJR075W, strain HOC1, hits give low values 0.945 | S. cerevisiae deletion strains, locus YKL190W, strain CNB1, hits give low values 0.967 | S. cerevisiae deletion strains, locus YLR058C, strain SHM2 (second series), hits give low values 0.974 | S. cerevisiae deletion strains, locus YLR085C, strain ARP6, hits give low values 0.958 | S. cerevisiae deletion strains, locus YML094W, strain GIM5, hits give low values 1.01 | S. cerevisiae deletion strains, locus YMR219W, strain ESC1, hits give low values 0.978 | S. cerevisiae deletion strains, locus YMR263W, strain SAP30, hits give low values 0.997 | S. cerevisiae deletion strains, locus YNL153C, strain GIM3, hits give low values 1 | S. cerevisiae deletion strains, locus YNL298W, strain CLA4 (second series), hits give low values 0.975 | S. cerevisiae deletion strains, locus YNL322C, strain KRE1, hits give low values 0.969 | S. cerevisiae deletion strains, locus YNR030W, strain Alg12, hits give low values 0.974 | S. cerevisiae deletion strains, locus YPL055C, strain LGE1, hits give low values 0.866 | S. cerevisiae deletion strains, locus YPL241C, strain CIN2, hits give low values 0.986 | S. cerevisiae deletion strains, locus YPR135W, strain CTF4, hits give low values 0.909 | S. cerevisiae strains, strain wild type, hits give low values 0.925

N#Cc1nccnc1N1CCN(C(=O)Nc2cc(Cl)cc(Cl)c2)CC1
active: [26] 0.714
inactive: [1] 0.963 | [2] 0.972 | [3] 0.947 | [4] 0.972 | [5] 0.965 | [6] 0.969 | [7] 0.965 | [8] 0.975 | [9] 0.968 | [10] 0.967 | [11] 0.955 | [12] 0.969 | [13] 0.952 | [14] 0.965 | [15] 0.923 | [16] 0.946 | [17] 0.967 | [18] 0.951 | [19] 0.958 | [20] 0.972 | [21] 0.947 | [22] 0.966 | [23] 0.946 | [24] 1.05 | [25] 0.896 | [27] 0.739 | [28] 0.964 | [29] 0.946 | [30] 0.966 | [31] 0.824 | [32] 0.954 | [33] 0.925 | [34] 0.952 | [35] 0.934 | [36] 0.891 | [37] 0.959 | [38] 0.959 | [39] 0.938 | [40] 0.961 | [41] 0.985 | [42] 0.892 | [43] 0.942 | [44] 0.949 | [45] 0.94 | [46] 0.968 | [47] 0.947 | [48] 0.97 | [49] 0.961 | [50] 0.934 | [51] 0.961 | [52] 0.952 | [53] 0.971 | [54] 0.967 | [55] 0.941 | [56] 0.961 | [57] 0.924 | [58] 0.931 | [59] 1.02 | [60] 0.883 | [61] 0.971 | [62] 0.9 | [63] 0.906 | [64] 0.915 | [65] 0.974 | [66] 0.922 | [67] 0.959 | [68] 0.986 | [69] 0.958 | [70] 0.973 | [71] 0.953
